According to PubChem BioAssay AID1986 (Sanford-Burnham Center for Chemical Genomics, 2009):
The campaign covered roughly 290,000 compounds. About 890 (0.31%) were called active. No stated cut-off is given here; in the data, active means inhibition mostly above about 52% (no sharp cut-off); inactive means mostly below about 76%. The list comes from a sample in which actives are over-represented; it also holds similar structures and randomly drawn compounds.

Test: cell-free HIV fusion peptide-binding blockers – biochemical, uHTS, fluorescence dequenching, primary screen (AID 1986)
Conditions: 30 min, stronger effect = higher value
[1] = measured here: repeat confirmation average inhibition, at 18.6 µM

Row | SMILES | inhibition (at 20 µM) | inhibition [1]
1 | Cc1cc(NC(=S)N(Cc2ccc(Cl)cc2)Cc2ccc(C(=O)O)cc2)ccc1Cl | 53.2% (inactive) | 34.6%
2 | NS(=O)(=O)c1ccc(N=Nc2ccc(O)c3ncccc23)cc1 | -1.1% (inactive) | 
3 | CSc1nc(=O)n2cccc(C)c2n1 | 3.1% (inactive) | 
4 | COc1ccc(OC)c(-n2c(=S)[nH]c3cc(C(=O)N4CCC(C(N)=O)CC4)ccc3c2=O)c1 | -0.3% (inactive) | 
5 | CCCN1C(=O)/C(=C/c2ccco2)SC1=Nc1ccc(OC)cc1 | 13.2% (inactive) | 
6 | CCN(CC)S(=O)(=O)c1cc(NS(=O)(=O)c2cccc(C(=O)O)c2)ccc1C | 1.4% (inactive) | 
7 | O=C(/C=C\c1ccco1)c1ccc(NC(=O)c2ccco2)cc1 | 58.2% (inactive) | 3%
8 | CCSC1=NSC2=NC(=O)/C(=C\c3coc4ccccc4c3=O)C(=N)N12 | 89.7% (active) | 
9 | CC1=C/C(=C/N(C)C)C(=O)O1 | 5.9% (inactive) | 
10 | CC(C)(C)C1C/C(=C/c2ccco2)C(=O)/C(=C/c2ccco2)C1 (stereo not drawn) | 61.8% (active) | 
11 | O=C1NC(=S)S/C1=C\c1ccc(SCc2ccco2)o1 | 53.5% (active) | 
12 | O=C1CC(c2ccccc2)=NN1c1nc(-c2ccccc2)cs1 | 58% (active) | 
13 | CCc1ccc(-c2cc3c(=O)n(CC(=O)NCCN4CCCCC4C)nc(C)n3n2)cc1 (stereo not drawn) | -0.3% (inactive) | 
14 | COCCCn1c(=O)/c(=C\c2ccccc2OC(F)F)s/c1=C(/C#N)C(=O)NC(C)C | 75.2% (inactive) | 5.3%
15 | O=C(NC1CC2CCCC(C1)N2Cc1ccco1)NC12CC3CC(CC(C3)C1)C2 (stereo not drawn) | 0.1% (inactive) | 
16 | Cc1ccc(S(=O)(=O)/N=C2/NC(=O)/C(=C/c3ccc(Br)o3)S2)cc1 | 53.6% (active) | 
17 | COc1ccc(/C=C(\C#N)c2nc3ccccc3[nH]2)cc1O | -0.7% (inactive) | 
18 | Cc1c(C(=O)Nc2ccccc2)cn2c(nc3ccccc32)c1C#N | 3.1% (inactive) | 
19 | COc1ccc([N+](=O)[O-])cc1NC(=O)COC(C)=O | -1.8% (inactive) | 
20 | COC(=O)c1nn(-c2ccc(OC)cc2)ccc1=O | -2.9% (inactive) | 
21 | Cc1c(Br)c(O)c(Br)c(O)c1/C=N/n1c(-c2ccccc2)n[nH]c1=S | 62.9% (inactive) | 47.6%
22 | COc1ccc(NC(=O)/C(C#N)=C\C=C\c2ccco2)cc1 | 73.2% (inactive) | -0.6%
23 | CCOC(=O)Cn1c(=O)n(Cc2ccc(C)cc2)c(=O)c2cccnc21 | 1.3% (inactive) | 

Row | SMILES | inhibition (at 20 µM) | inhibition [1]
24 | Oc1[nH]c2ccccc2c1N=Nc1ccc(F)cc1 | 150% (inactive) | 
25 | C/C(CC(=O)Nc1ccc(Cl)c(C(F)(F)F)c1)=N\NC(=O)c1cccc(O)c1 | 4.2% (inactive) | 
26 | CC(=O)Oc1ccc2c(c1)O/C(=C\c1ccncc1)C2=O | 106% (active) | 53%
27 | CCOc1ccc(/C=C(\C)C(=O)c2c(C)cc(C)[nH]c2=O)cc1 | -0.3% (inactive) | 
28 | O=c1oc2c(O)c(O)cc3c(=O)oc4c(O)c(O)cc1c4c23 | 54.2% (active) | 
29 | Cc1ccc(CNS(=O)(=O)c2ccc(F)c(F)c2)n1C | -1.8% (inactive) | 
30 | Cc1ccc(/C=N/NC(=O)c2ccccc2OCc2cccc(Br)c2)o1 | -2.8% (inactive) | 
31 | CCOC(=O)/C(C#N)=C\C=C1C=CN(C)C=C1 | 98.3% (active) | 52.3%
32 | COc1ccc(NC(=O)C23CC4CC(C2)CC(n2cnc(Br)n2)(C4)C3)c(OC)c1 | -1.5% (inactive) | 
33 | O=C1OC(/C=C/c2ccc(Cl)cc2)=NC/1=C/c1ccco1 | 56.5% (active) | 
34 | CCCc1nc(SC)[nH]c(=O)c1C | -0.9% (inactive) | 
35 | Cc1onc(-c2c(F)cccc2Cl)c1C(=O)OCC(=O)NC(N)=O | -0.8% (inactive) | 
36 | CN1C2C=C(N(CCc3ccccc3)C(=O)c3ccc(Cl)cc3)CC1CC2 (stereo not drawn) | -0.4% (inactive) | 
37 | COc1cc(/C=C2\S/C(=N/S(=O)(=O)c3ccccc3)NC2=O)c([N+](=O)[O-])cc1OC | 59.3% (inactive) | 33.8%
38 | CN(C)c1ccc(/C=C(/C#N)C(=O)NCc2ccccc2)o1 | 134% (inactive) | 
39 | COc1ccc(OC)c(N=Cc2c(O)c3ccccc3oc2=O)c1 | 37.7% (inactive) | 
40 | Cc1cccn2c(=O)c(C=Nc3ccccc3)c(NCCO)nc12 | 0.3% (inactive) | 
41 | O=C(NC1CCCC1)C(c1cccs1)N(C(=O)c1csnn1)c1ccccc1F (stereo not drawn) | 0.9% (inactive) | 
42 | CCCc1ccc2oc(C(=O)NCCN3CCCC(O)C3)c(C)c2c1 (stereo not drawn) | 0.9% (inactive) | 
43 | N#Cc1c(N)sc(=S)c2c1CCCCC2 | 50% (active) | 
44 | COc1ccccc1CNc1ccccc1F | -1.2% (inactive) | 
45 | COc1ccc(/C=C2\SC(=Nc3ccccc3OC)NC2=O)cc1 | 7.1% (inactive) | 
46 | O=C(NN=C1CCN(Cc2ccccc2)CC1)c1cc(Br)ccc1O | 7.6% (inactive) | 

Row | SMILES | inhibition (at 20 µM) | inhibition [1]
47 | CC(=O)c1cccc(N(CC(=O)N2CCOCC2)S(C)(=O)=O)c1 | -1.8% (inactive) | 
48 | Cc1cc(NC(=S)N(Cc2ccc(Br)cc2)Cc2ccc(C(=O)O)cc2)ccc1Cl | 59.2% (active) | 
49 | COC(=O)c1ccc(OCC2c3cc(OC)c(OC)cc3CCN2C(=O)c2ccco2)cc1 (stereo not drawn) | -1.1% (inactive) | 
50 | CCCN1CCN(c2nc(-c3cccs3)nc3ccccc23)CC1 | 0.8% (inactive) | 
51 | CC(=O)NS(=O)(=O)c1ccc(N=c2ssc3c2-c2ccc(C)cc2NC3(C)C)cc1 | 52.5% (active) | 
52 | O=C(N/N=C/c1cc2c(cc1Br)OCO2)c1cc2ccccc2o1 | -0.4% (inactive) | 
53 | Cc1ccc(/C=C(\CCC(=O)O)c2nc3ccccc3s2)cc1[N+](=O)[O-] | 27.3% (inactive) | 
54 | Cc1cc(N2CCCC2)ccc1/C=C1\NC(=S)N(C)C1=O | 94.7% (active) | 
55 | O=C1c2ccccc2C(=O)N1c1ccc(Cl)cc1 | -5.5% (inactive) | 
56 | N#C/C(=C\c1ccc(N2CCOCC2)o1)C(=O)Nc1ccc(O)cc1 | 148% (inactive) | 
57 | O=C1/C(=C/c2ccco2)SC(=S)N1C1CCS(=O)(=O)C1 (stereo not drawn) | 39.9% (inactive) | 
58 | COc1cc2ccccc2cc1C(=O)NC(=S)Nc1ccc(C(=O)O)cc1 | 53.8% (inactive) | 2.1%
59 | COCCNC(=O)/C(C#N)=C/c1ccc(N2CCOCC2)o1 | 15.1% (inactive) | 
60 | CCOC(=O)c1nnn(-c2nonc2N)c1CN1CCCC1 | -0.2% (inactive) | 
61 | COc1ccccc1-n1c(C)nc2cc(C(=O)NCC3CCCO3)ccc21 (stereo not drawn) | 0.3% (inactive) | 
62 | Cc1ccc(/C=C/c2nc3sc(C(=O)O)c(C)c3c(=O)[nH]2)cc1[N+](=O)[O-] | 73% (active) | 
63 | CCOCCCNC(=O)c1cc2c(=O)n3cccc(C)c3nc2s1 | -1.3% (inactive) | 
64 | Oc1sc(C=Nc2ccc(F)cc2)c2ccccc12 | 55% (inactive) | 23%
65 | O=C(c1sc2ccccc2c1Cl)N1CCN(CCc2ccccn2)CC1 | -0.9% (inactive) | 
66 | O=C(Nc1cc(S(=O)(=O)N2CCCCC2)ccc1O)c1ccccc1NS(=O)(=O)c1ccc(F)c(F)c1 | 62.7% (active) | 
67 | O=C(O)c1cc(-c2ccco2)nn1-c1cccc(Cl)c1 | 74.3% (active) | 
68 | O=c1cc2oc3cc(O)c(O)cc3c(-c3ccccc3O)c-2cc1O | 148% (inactive) | 
